The results in this text go back to PubChem BioAssay.

Calls of active or inactive are those of the source. Unless noted, the rule behind the calls is not given here.

As usually defined, the viability is the share of living cells, or the viability signal relative to a control. By inhibition is commonly meant the relative decrease from the control value, in per cent.

The nature of test [1]: modulation of C. elegans fzo-1 (AID 1259413).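 Note: fzo-1 mutant C. elegans worms in liquid wells.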 The settings on record: C. elegans fzo-1 modulator screen, mean read-out; stronger effect = higher value.
Test [2] is described as follows: P. berghei load reduction in hepatocytes – cell-based, HepG2, luciferase luminescence, HepG2 viability, primary screen (AID 624349; in the data active = parasite load remaining mostly below about 12%, no sharp cut-off; inactive = mostly above about 10%;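 note: 100% = mean of DMSO negative control wells on the same plate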). To be noted: P. berghei liver stage in HepG2, luciferase luminescence, concentration not given here; parasite load remaining: stronger effect = lower value; viability: measured here: HepG2 viability without parasites.
Test [3] is described as follows: signal quenchers or enhancers, Cy5 substrate/SSB – biochemical, NIH Clinical Collection, E. coli SSB, artefact control for HCV NS3 helicase inhibitor project (AID 743268). The settings on record: Cy5-oligo bound E. coli SSB, fluorescence interference.
Test [4] deals with Hepatitis C virus NS3 helicase. As to the kind of experiment: blockers of NS3h binding to DNA – biochemical, fluorescence polarization, NIH Clinical Collection, primary screen (AID 743270). To be noted: NS3 helicase binding to Cy5-dT15 DNA, stronger effect = higher value, concentration not given here. In general terms: Polarisation of emitted light reports the rotation of a fluorescent probe.

Test [5] deals with Single-stranded DNA-binding protein (Escherichia coli (strain K12)) (UniProt P0AGE0). In words: SSB-ssDNA binding inhibitors – biochemical, fluorescence polarization, NIH Clinical Collection, counter-screen for HCV NS3 helicase inhibitor project (AID 743271; in the data active = inhibition above about 28%). The settings on record: E. coli SSB-DNA binding, stronger effect = higher value, concentration not given here.
A short description of test [6]: compounds distorting NS3 helicase fluorescence signal – biochemical, NIH Clinical Collection, artefact control for HCV NS3 helicase inhibitor project (AID 743272).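 Note: HCV NS3 helicase with a Cy5 labelled single stranded DNA probe.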 To be noted: fluorescence interference counterscreen, HCV NS3 helicase assay; stronger effect = lower value. In general terms: Counterscreens check selectivity or assay interference.
Test [7] has as its system Neuropilin-2 / VEGF-C interaction (human). As to the kind of experiment: small molecules blocking Neuropilin-2/VEGF-C interaction – biochemical, microplate binding format, z-score (AID 743281). The settings on record: microplate NRP2/VEGF-C binding assay; stronger effect = lower value.

Turning to `CCC(=O)OCC(=O)[C@@]1(OC(=O)CC)[C@@H](C)C[C@H]2[C@@H]3CCC4=CC(=O)C=CC4(C)[C@@]3(Cl)[C@@H](O)CC21C` (stereo not given in full), the mean signal in test [1] is 228 (inactive).
Take `CC(=O)OC1C([N+]2(C)CCCCC2)C[C@H]2C3CC[C@H]4C[C@H](OC(C)=O)C([N+]5(C)CCCCC5)CC4(C)[C@H]3CCC12C` (stereo not given in full): the parasite load remaining in test [2] was 86.3% (inactive). For the same compound, the viability in test [2] was found to be 68.8%. Further, the fluorescence ratio is 0.94 (inactive) in test [3] and 0.71 (active) in test [6]. Besides, the inhibition is -0.4% (inactive) in test [4] and 11.4% (inactive) in test [5]. Also, in test [7], the call was inactive. The mean signal in test [1] was 283 (inactive).
On to `CO[C@H]1C=CO[C@@]2(C)Oc3c(C)c(O)c4c(O)c(c5c(nc6cc(C)ccn65)c4c3C2=O)NC(=O)/C(C)=C\C=C[C@H](C)[C@H](O)[C@@H](C)[C@@H](O)[C@@H](C)[C@H](OC(C)=O)[C@@H]1C`, for which the result in test [7] was inactive. Moreover, the mean signal in test [1] was 289 (inactive).
The like results for `CCC(=O)O[C@]1(C(=O)SCF)[C@H](C)C[C@H]2[C@@H]3C[C@H](F)C4=CC(=O)C=CC4(C)[C@@]3(F)[C@@H](O)CC21C` (stereo not given in full) were, in that order, “inactive” and 245 (inactive).
Regarding `CC[C@H]1OC(=O)[C@H](C)C(=O)[C@H](C)[C@@H](O[C@@H]2O[C@H](C)C[C@H](N(C)C)[C@H]2O)[C@](C)(OC)C[C@@H](C)C(=O)[C@H](C)[C@@H]2N(CCCCn3cnc(-c4cccnc4)c3)C(=O)OC21C` (stereo not given in full), in test [7], the outcome was inactive. Also, the mean signal in test [1] is 205 (inactive).
